From PubChem BioAssay (NCI)
About 79,000 compounds went through this panel and 15% of them were active in at least one assay; those are over-represented in the sample as a whole. Activity calls are given as the source filed them. No stated cut-off is given here; in the data, active means growth inhibition above about 70%; inactive means the rest.

Key:
[1] = NCI Yeast Anticancer Drug Screen. Data for the rad52 strain (AID 147);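 further: 0% = growth of vehicle-treated control cultures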; settings: S. cerevisiae rad52 mutant growth inhibition, hits give high values
In short: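 Growth of repair-deficient yeast cells was compared between compound-treated and vehicle-treated cultures to give percent inhibition.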

[2] = NCI Yeast Anticancer Drug Screen. Data for the wt1 strain (AID 149);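 further: 0% = growth of vehicle-treated wt1 cultures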; settings: S. cerevisiae wt1 strain (SPY 50644) growth inhibition, hits give high values
In short: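 Each compound is tested on wt1 yeast and the loss of growth versus vehicle gives the inhibition value.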

[3] = NCI Yeast Anticancer Drug Screen. Data for the rad50EPP+ strain (AID 151);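 further: 0% = growth of vehicle-treated control cultures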; settings: S. cerevisiae rad50 mutant strain, hits give high values
In short: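 Measured: growth inhibition of rad50EPP+ yeast. Reference: vehicle-treated controls. Screen uses strains with defined genetic alterations in DNA damage repair or cell cycle control.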

[4] = NCI Yeast Anticancer Drug Screen. Data for the mgt1 strain (AID 153); settings: S. cerevisiae mgt1 mutant growth inhibition, hits give high values
In short: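 Compounds were applied to mgt1 mutant yeast, and growth was then compared against vehicle-treated control cultures to give percent inhibition.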

[5] = NCI Yeast Anticancer Drug Screen. Data for the rad50 strain (AID 155);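 further: 0% = growth of vehicle-only cultures of the same strain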; settings: S. cerevisiae rad50 strain growth inhibition, hits give high values
In short: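 Vehicle-treated cultures provide the reference for the growth inhibition reported for compound-exposed, repair-deficient yeast.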

[6] = NCI Yeast Anticancer Drug Screen. Data for the mec2-1 strain (AID 157); settings: S. cerevisiae mec2-1 strain, hits give high values
In short: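 Compounds were applied to mec2-1 yeast cells. Their growth was then compared with that of vehicle-treated cultures to give growth inhibition.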

[7] = NCI Yeast Anticancer Drug Screen. Data for the rad14 strain (AID 159);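 further: 0% = growth of vehicle-treated control cultures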; settings: S. cerevisiae rad14 strain growth inhibition, hits give high values
In short: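 Inhibition of growth is reported for a repair-deficient yeast mutant following compound treatment, calculated relative to cultures that received vehicle.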

[8] = NCI Yeast Anticancer Drug Screen. Data for the sgs1 mgt1 strain (AID 161);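 further: 0% = growth of cultures given vehicle only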; settings: S. cerevisiae sgs1 mgt1 strain, hits give high values
In short: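 Yeast cells carrying a defined DNA-repair defect were exposed to test compounds. Growth inhibition was measured relative to vehicle-treated controls.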

[9] = NCI Yeast Anticancer Drug Screen. Data for the CLN2oe strain (AID 163);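 further: 0% = growth of vehicle-only control cultures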; settings: S. cerevisiae CLN2oe strain, hits give high values
In short: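 Cells of an engineered yeast line with disturbed cell-cycle regulation are treated with compound. Inhibition of growth is then calculated relative to the vehicle-treated reference.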

[10] = NCI Yeast Anticancer Drug Screen. Data for the cln2 rad14 strain (AID 165);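 further: 0% = growth equal to vehicle treated cultures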; settings: S. cerevisiae cln2 rad14 strain, hits give high values
In short: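 Strain: cln2 rad14 yeast, altered in cell cycle control and DNA damage repair. Read-out: growth inhibition vs vehicle.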

[11] = NCI Yeast Anticancer Drug Screen. Data for the bub3 strain (AID 167); settings: S. cerevisiae bub3 mutant strain, hits give high values
In short: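 Mutant yeast screening strain plus compound; vehicle-treated cultures serve as the 0% inhibition reference.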

[12] = NCI Yeast Anticancer Drug Screen. Data for the wt2 strain (AID 169); settings: S. cerevisiae wt2 strain growth inhibition, hits give high values
In short: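 Growth of compound-treated yeast is measured and expressed as inhibition relative to vehicle-only controls.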

[13] = NCI Yeast Anticancer Drug Screen. Data for the mlh1 strain (AID 171);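 further: 0% = growth of vehicle-treated control cultures of the same strain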; settings: S. cerevisiae mlh1 strain growth inhibition, hits give high values
In short: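 Test agents were incubated with yeast bearing a defined DNA damage repair or cell cycle control alteration; values are growth inhibition normalised to vehicle-treated cultures.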

[14] = NCI Yeast Anticancer Drug Screen. Data for the sgs1 strain (AID 173);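 further: 0% = growth of vehicle-only control cultures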; settings: S. cerevisiae sgs1 mutant, hits give high values
In short: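 Strain with an altered DNA repair or cell cycle pathway exposed to compound. Growth then measured. Value = inhibition versus vehicle control.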

[15] = NCI Yeast Anticancer Drug Screen. Data for the mlh1 rad18 strain (AID 175); settings: S. cerevisiae mlh1 rad18 strain growth inhibition, hits give high values
In short: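 A repair-deficient yeast strain is exposed to test compound, and growth is scored relative to vehicle-treated controls.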

[16] = NCI Yeast Anticancer Drug Screen. Data for the rad18 strain (AID 177); settings: S. cerevisiae rad18 mutant growth inhibition, hits give high values
In short: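 DNA-repair-defective yeast; compound treatment; growth inhibition scored against vehicle.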

[17] = at 5.0 µM (retest, dose inferred, filed as 0.5)
[18] = at 50.0 µM (retest, dose inferred, filed as 5.0)

Measured: growth inhibition

CCCCCCCCCCCCCC[N+](C)(CC(=O)[O-])Cc1ccccc1 (stereo unspecified)
active: [1]; at 11.0 µM 99% | [1]; at 33.0 µM 98% | [1]; at 100.0 µM 99% | [2]; at 11.0 µM 99% | [2]; at 100.0 µM 99% | [3]; at 11.0 µM 99% | [3]; at 33.0 µM 99% | [3]; at 100.0 µM 98% | [4]; at 11.0 µM 100% | [4]; at 33.0 µM 99% | [4]; at 100.0 µM 99% | [5]; at 11.0 µM 99% | [5]; at 33.0 µM 99% | [5]; [18] 99% | [5]; at 50.0 µM 98.8% | [5]; at 100.0 µM 99% | [6]; at 11.0 µM 99% | [6]; at 33.0 µM 99% | [6]; [18] 100% | [6]; at 50.0 µM 99.1% | [6]; at 100.0 µM 99% | [7]; at 11.0 µM 100% | [7]; at 33.0 µM 99% | [7]; at 100.0 µM 99% | [8]; [18] 99% | [8]; at 50.0 µM 98.8% | [9]; at 11.0 µM 99% | [9]; at 33.0 µM 99% | [9]; at 100.0 µM 99% | [10]; [18] 99% | [10]; at 50.0 µM 93.8% | [11]; at 11.0 µM 99% | [11]; at 33.0 µM 99% | [11]; [18] 99% | [11]; at 50.0 µM 98.9% | [11]; at 100.0 µM 98% | [12]; at 11.0 µM 100% | [12]; at 100.0 µM 99% | [13]; at 11.0 µM 99% | [13]; at 33.0 µM 99% | [13]; at 100.0 µM 99% | [14]; at 11.0 µM 99% | [14]; at 33.0 µM 99% | [14]; at 100.0 µM 99% | [15]; [18] 99% | [15]; at 50.0 µM 99.1% | [16]; at 11.0 µM 99% | [16]; at 33.0 µM 99% | [16]; at 100.0 µM 99%
inactive: [1]; at 1.2 µM 2% | [1]; at 3.7 µM 23% | [2]; at 1.2 µM -1% | [2]; at 3.7 µM 1% | [2]; at 33.0 µM 54% | [3]; at 1.2 µM 5% | [3]; at 3.7 µM 32% | [4]; at 1.2 µM 2% | [4]; at 3.7 µM 26% | [5]; at 1.2 µM 8% | [5]; at 3.7 µM 50% | [5]; [17] 8% | [6]; at 1.2 µM -2% | [6]; at 3.7 µM 3% | [6]; [17] 32% | [7]; at 1.2 µM 10% | [7]; at 3.7 µM 30% | [8]; [17] 13% | [9]; at 1.2 µM 5% | [9]; at 3.7 µM 19% | [10]; [17] 9% | [11]; at 1.2 µM -1% | [11]; at 3.7 µM 10% | [11]; [17] 2% | [12]; at 1.2 µM -6% | [12]; at 3.7 µM 9% | [12]; at 33.0 µM 60% | [13]; at 1.2 µM 2% | [13]; at 3.7 µM 31% | [14]; at 1.2 µM 2% | [14]; at 3.7 µM 30% | [15]; [17] 1% | [16]; at 1.2 µM 3% | [16]; at 3.7 µM 23%

COc1cc(/C=C2\CCc3ccccc3C2=O)cc(OC)c1OC
inactive: [1]; at 1.2 µM 3% | [1]; at 3.7 µM -3% | [1]; at 11.0 µM 3% | [1]; at 33.0 µM 18% | [2]; at 1.2 µM 9% | [2]; at 3.7 µM 3% | [2]; at 11.0 µM -2% | [2]; at 33.0 µM 11% | [3]; at 1.2 µM 1% | [3]; at 3.7 µM 2% | [3]; at 11.0 µM 17% | [3]; at 33.0 µM 30% | [3]; at 100.0 µM 40% | [4]; at 1.2 µM -9% | [4]; at 3.7 µM -14% | [4]; at 11.0 µM -45% | [4]; at 33.0 µM 6% | [5]; at 1.2 µM 6% | [5]; at 3.7 µM -3% | [5]; [17] 15% | [5]; at 11.0 µM -17% | [5]; at 33.0 µM 26% | [5]; [18] 6% | [5]; at 50.0 µM 44.1% | [6]; at 1.2 µM -17% | [6]; at 3.7 µM 10% | [6]; [17] -11% | [6]; at 11.0 µM 1% | [6]; at 33.0 µM 22% | [6]; [18] 14% | [6]; at 50.0 µM 25.6% | [7]; at 1.2 µM -10% | [7]; at 3.7 µM -25% | [7]; at 11.0 µM -44% | [7]; at 33.0 µM -28% | [7]; at 100.0 µM 48% | [8]; [17] 5% | [8]; [18] 33% | [8]; at 50.0 µM 56.8% | [9]; at 1.2 µM 13% | [9]; at 3.7 µM -2% | [9]; at 11.0 µM 2% | [9]; at 33.0 µM 15% | [10]; [17] 2% | [10]; [18] 24% | [10]; at 50.0 µM 39.8% | [11]; at 1.2 µM -29% | [11]; at 3.7 µM -13% | [11]; [17] -3% | [11]; at 11.0 µM 32% | [12]; at 1.2 µM 2% | [12]; at 3.7 µM 0% | [12]; at 11.0 µM -10% | [12]; at 33.0 µM 13% | [13]; at 1.2 µM -3% | [13]; at 3.7 µM -7% | [13]; at 11.0 µM -11% | [13]; at 33.0 µM 21% | [14]; at 1.2 µM 16% | [14]; at 3.7 µM 17% | [14]; at 11.0 µM 24% | [14]; at 33.0 µM 61% | [15]; [17] -15% | [15]; [18] 0% | [15]; at 50.0 µM 33.5% | [16]; at 1.2 µM 5% | [16]; at 3.7 µM 8% | [16]; at 11.0 µM 7% | [16]; at 33.0 µM 35%
active: [1]; at 100.0 µM 70% | [2]; at 100.0 µM 76% | [4]; at 100.0 µM 73% | [5]; at 100.0 µM 72% | [6]; at 100.0 µM 73% | [9]; at 100.0 µM 74% | [11]; at 33.0 µM 76% | [11]; [18] 86% | [11]; at 50.0 µM 74.3% | [11]; at 100.0 µM 85% | [12]; at 100.0 µM 79% | [13]; at 100.0 µM 75% | [14]; at 100.0 µM 86% | [16]; at 100.0 µM 73%
